PubChem BioAssay (NCATS)
“And” between values parts separate entries of the source, which are not always exact repeats. Identical values can stand only once. A number with no mark means an inactive call. Inconclusive results are not listed. Entries that show only a call come without a potency. The source made the active and inactive calls. Unless noted, calls follow the shape of the dose curve; as a rule, active = well fitted curve in the direction sought with a large enough effect; inconclusive = small, poorly fitted or top-dose-only effect, or another doubt; inactive = no such curve, though single readings can be large; an effect the other way counts as inactive or inconclusive.

Key:
[1] = Cell Viability - Renal Proximal Tubule (AID 545);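 also: cells exposed to compound for 40 hours; nearly all actives have a fitted effect of over 40% in size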
Outline: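 Cytotoxicity is scored as a concentration-dependent drop in cellular ATP in primary rat renal proximal tubule cells exposed for 40 hr. AC50 derives from Hill modelling.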

[2] = Cellular Toxicity (caspase-3) Jurkat (AID 655); settings: Jurkat caspase-3 activation, luminescence; caspase-3 activation: at 92.2 µM (top of the series), DMSO = 0%, tamoxifen = 100%;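 also: cells exposed to compound for 16 h at 37 °C before reading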
Outline: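 Caspase 3/7 activation is scored as increased luminescence in Jurkat cells cultured with compound for 16 hours in complete medium. AC50 values come from Hill fits of qHTS concentration-response data normalized to DMSO and 100 uM tamoxifen controls.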

[3] = Cellular Toxicity (caspase-3) Hek293 (AID 664); settings: HEK293 caspase-3 activation, DMSO = 0%, 100 µM tamoxifen = 100%; at 92.2 µM (top of the series);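 also: cells exposed to compound for 16 h at 37 °C before readout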
Outline: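 Concentration-response qHTS: caspase 3/7 activation measured by luminescent aminoluciferin substrate cleavage after 16 h compound exposure of Hek 293 cells. AC50 from Hill equation, with DMSO as basal and 100 uM tamoxifen as 100%.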

[4] = Cell Viability - LYMP1-003 - Assay at 40 hr (AID 964); also: nearly all actives have a fitted effect of over 60% in size
Outline: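 Viability is taken as cellular ATP, read by CellTiter-Glo luminescence after 40 h of compound exposure at 37 C. Cells: human lymphoblastoid line LYMP1-003 at 2500/well; AC50 values derived by Hill-equation fitting of concentration-response data.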

[5] = Cell Viability - LYMP2-003 (AID 965);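 also: cells exposed to compounds for 24 h before reading; nearly all actives have a fitted effect of over 50% in size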
Outline: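 Acute cytotoxicity is scored as a concentration-dependent drop in intracellular ATP, measured by luciferase luminescence in human lymphoblastoid cells treated for 24 hours at 37 C. AC50 values derive from Hill-equation modelling.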

[6] = Cell Viability - LYMP2-009 (AID 968); also: nearly all actives have a fitted effect of over 55% in size
[7] = Cell Viability - LYMP2-011 (AID 969); also: nearly all actives have a fitted effect of over 60% in size
Outline: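 Cytotoxicity qHTS with ATP content as read-out: lymphoblastoid cells (2500/well) exposed to compound for 24 h at 37 C, then luciferase luminescence measured. Concentration-response data fitted with the standard Hill equation to give AC50.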

[8] = Cell Viability - LYMP2-017 (AID 972); also: nearly all actives have a fitted effect of over 55% in size
Outline: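 CellTiter-Glo luminescence (cellular ATP, 30 min RT) measured cytotoxicity after 24 hr compound treatment at 37 C. Cells were a human lymphoblastoid line, LYMP2-017, plated at 2500/well and incubated 5 hr first; concentration-response fitted with Hill equation for AC50.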

[9] = Cell Viability - LYMP2-019 (AID 973); also: nearly all actives have a fitted effect of over 55% in size
Outline: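 AC50 values come from Hill-equation fits of luminescent intracellular ATP (CellTiter-Glo, 30 min, room temperature) following 24 h compound exposure at 37 C. Cells: LYMP2-019 lymphoblastoid line, 2500 per well, in complete culture medium.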

[10] = Cell Viability - LYMP2-002 (AID 977)
Outline: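 In this qHTS viability screen, 2500 human lymphoblastoid cells per well receive compound for 24 hr at 37 C, and luciferase-based ATP luminescence gives the viability signal. Tetraoctylammonium bromide serves as positive control.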

[11] = Cell Viability - LYMP2-006 (AID 978); also: nearly all actives have a fitted effect of over 60% in size
Outline: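 Concentration-dependent loss of intracellular ATP in a human lymphoblastoid line after 24 hr treatment at 37 C was measured by CellTiter-Glo luminescence, with AC50 values obtained from standard Hill-equation modelling.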

[12] = Cell Viability - LYMP2-010 (AID 981); also: nearly all actives have a fitted effect of over 55% in size
Outline: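 CellTiter-Glo ATP luminescence measured cytotoxicity after 24 h compound exposure at 37 C. LYMP2-010 cells were seeded at 2500/well, with tetraoctylammonium bromide as control; concentration-response curves gave AC50 values by the Hill equation.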

[13] = Cell Viability - LYMP2-020 (AID 986); also: nearly all actives have a fitted effect of over 55% in size
Outline: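 Cytotoxicity in qHTS format: luminescent ATP readout from CellTiter-Glo after 24 h compound exposure at 37 C in complete medium. LYMP2-020 lymphoblastoid cells were seeded at 2500/well; concentration-response data fitted to the Hill equation for AC50.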

[14] = Cell Viability - LYMP2-022 (AID 987); also: nearly all actives have a fitted effect of over 55% in size
Outline: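 Cytotoxicity read as decreased cellular ATP (CellTiter-Glo luminescence, 30 min room temperature) after 24 hours compound exposure of 2500 lymphoblastoid LYMP2-022 cells/well at 37 C. Concentration-response data fitted with standard Hill equation for AC50.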

[15] = molecular target: Voltage-gated inwardly rectifying potassium channel KCNH2 (Homo sapiens) (UniProt Q12809); assay: qHTS Assay for Small Molecule Inhibitors of the Human hERG Channel Activity (AID 588834);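 also: lower thallium flux fluorescence means stronger hERG block; nearly all actives have a fitted effect of over 50% in size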; also: potency is read from the fitted curve at half-maximal effect
Outline: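 Cells were infected with hERG-BacMam virus for 4 hrs at room temperature, grown overnight, then seeded at 2000/well. After dye loading and roughly 10 min compound treatment, thallium influx was triggered and fluorescence recorded.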

[16] = qHTS assay for small molecule activators of the nuclear factor-kappa B (NF-kB) signaling pathway (AID 651749; active = well fitted activation curve with a large enough effect in the signal ratio; the % refers to the signal ratio); settings: NF-kB-bla ME-180 cells, beta-lactamase FRET ratio, 16 h; active compounds read high
Outline: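 Human ME-180 cervical cells with an NF-kB-bla construct; compounds added via 23 nL pin transfer, DMSO as vehicle; incubation 16 hr. Reporter activity measured by FRET disruption.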

[17] = qHTS assay for small molecule activators of the human pregnane X receptor (PXR) signaling pathway (AID 720659; call rule not given here)
[18] = molecular target: Mitogen-activated protein kinase 10 (Mus musculus) (UniProt Q61831); assay: JNK3 AlphaScreen Assay (AID 530; active = well fitted curve in either direction with a large enough effect, not every such curve was filed as active;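 also: kinase came from lysate of stimulated human HepG2 cells; signal reports phosphorylation of biotinylated GST-cJun 1-79 at Ser73 with 10 µM ATP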)
Outline: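 Phosphorylation of biotinylated GST-cJun(1-79) at Ser73 is measured by AlphaScreen proximity luminescence. Enzyme is JNK3 in HepG2 lysates activated with interleukin-1beta and tumor necrosis factor alpha; ATP is 10 uM final.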

[19] = Cell Viability - LYMP2-014 (AID 983); also: nearly all actives have a fitted effect of over 50% in size
Outline: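 Intracellular ATP loss, read by luciferase luminescence, measures acute cytotoxicity after 24 h compound exposure of lymphoblastoid LYMP2-014 cells (2500/well, 37 C). Concentration-response data fitted to the Hill equation for AC50.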

[20] = Cell Viability - LYMP2-021 (AID 974); also: nearly all actives have a fitted effect of over 55% in size
Outline: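 AC50 values come from Hill-equation fits to CellTiter-Glo luminescence (ATP content), read after 24 hour compound exposure at 37 C of 2500 LYMP2-021 lymphoblastoid cells/well; tetraoctylammonium bromide as positive control.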

Chain of Voltage-gated inwardly rectifying potassium channel KCNH2 (Homo sapiens) (Q12809 whole entry, looked up): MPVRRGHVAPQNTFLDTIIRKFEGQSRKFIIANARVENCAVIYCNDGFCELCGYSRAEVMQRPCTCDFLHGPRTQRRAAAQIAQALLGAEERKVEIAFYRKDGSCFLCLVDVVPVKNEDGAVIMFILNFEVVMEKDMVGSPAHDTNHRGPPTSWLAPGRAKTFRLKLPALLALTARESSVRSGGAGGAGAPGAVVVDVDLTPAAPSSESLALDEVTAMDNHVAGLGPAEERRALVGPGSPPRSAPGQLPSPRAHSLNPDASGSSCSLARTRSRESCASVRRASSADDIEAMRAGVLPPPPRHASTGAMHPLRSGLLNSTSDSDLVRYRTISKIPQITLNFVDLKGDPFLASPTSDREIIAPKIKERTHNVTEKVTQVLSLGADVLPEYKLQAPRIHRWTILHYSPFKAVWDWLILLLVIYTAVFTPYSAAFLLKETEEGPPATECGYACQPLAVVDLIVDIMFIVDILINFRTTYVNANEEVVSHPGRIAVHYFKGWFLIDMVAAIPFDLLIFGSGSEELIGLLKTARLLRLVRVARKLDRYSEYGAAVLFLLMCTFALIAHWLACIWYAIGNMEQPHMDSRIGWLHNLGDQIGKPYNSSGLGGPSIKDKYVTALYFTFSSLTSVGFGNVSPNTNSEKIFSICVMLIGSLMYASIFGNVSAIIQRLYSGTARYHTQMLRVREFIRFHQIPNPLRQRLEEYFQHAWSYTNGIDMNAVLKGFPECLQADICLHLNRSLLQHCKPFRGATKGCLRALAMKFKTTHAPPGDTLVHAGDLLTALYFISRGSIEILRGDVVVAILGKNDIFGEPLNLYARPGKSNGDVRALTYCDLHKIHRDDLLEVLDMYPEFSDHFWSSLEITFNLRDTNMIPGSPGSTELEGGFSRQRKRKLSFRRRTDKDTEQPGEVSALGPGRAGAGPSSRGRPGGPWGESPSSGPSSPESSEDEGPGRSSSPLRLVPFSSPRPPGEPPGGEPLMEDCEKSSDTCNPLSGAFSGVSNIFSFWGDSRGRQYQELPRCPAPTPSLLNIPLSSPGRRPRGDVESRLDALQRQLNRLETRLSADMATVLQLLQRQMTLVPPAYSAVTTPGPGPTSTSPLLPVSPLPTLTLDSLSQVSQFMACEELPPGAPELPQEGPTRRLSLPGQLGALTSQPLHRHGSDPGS

CCCC[N+](=O)[O-]
outcome [1]: inactive
caspase-3 activation [2]: 102% (active)
caspase-3 activation [3]: 23.2%
Potency [4]: inactive
Potency [5]: inactive
Potency [6]: inactive
Potency [7]: inactive
Potency [8]: inactive
Potency [9]: inactive
Potency [10]: inactive
Potency [11]: inactive
Potency [12]: inactive
Potency [13]: inactive
Potency [14]: inactive
Potency [15]: inactive
activation [16]: -0.304%
outcome [17]: inactive

O=C(O)C(Br)CBr (configuration not stated)
Potency [18]: inactive
caspase-3 activation [2]: 1.63%
Potency [4]: inactive
Potency [5]: inactive
Potency [6]: inactive
Potency [8]: inactive
Potency [9]: inactive
Potency [11]: inactive
Potency [12]: inactive
Potency [19]: inactive
Potency [13]: inactive
Potency [14]: inactive
Potency [15]: inactive
activation [16]: 1.48%
outcome [17]: inactive

Cc1ccc(OP(=O)(Oc2ccc(C)cc2)Oc2ccc(C)cc2)cc1
outcome [1]: inactive
caspase-3 activation [2]: 1.7%
caspase-3 activation [3]: 2.34%
Potency [5]: inactive
Potency [6]: inactive
Potency [7]: inactive
Potency [8]: inactive
Potency [9]: inactive
Potency [20]: inactive
Potency [10]: inactive
Potency [11]: inactive
Potency [12]: inactive
Potency [13]: inactive
Potency [14]: inactive
Potency [15]: 20 µM (active)
activation [16]: -1% and 2.01%

ClC(Cl)Br
outcome [1]: inactive
caspase-3 activation [2]: 0.703%
caspase-3 activation [3]: -0.335%
Potency [4]: inactive
Potency [5]: inactive
Potency [6]: inactive
Potency [7]: inactive
Potency [8]: inactive
Potency [9]: inactive
Potency [20]: inactive
Potency [10]: inactive
Potency [11]: inactive
Potency [12]: inactive
Potency [19]: inactive
Potency [13]: inactive
Potency [14]: inactive
Potency [15]: inactive
activation [16]: -1.16%
outcome [17]: inactive

CCSC(=O)N1CCCCCC1
caspase-3 activation [2]: 0.302%
caspase-3 activation [3]: 2.55%
Potency [4]: inactive
Potency [5]: inactive
Potency [6]: inactive
Potency [7]: inactive
Potency [8]: inactive
Potency [9]: inactive
Potency [10]: inactive
Potency [11]: inactive
Potency [12]: inactive
Potency [13]: inactive
Potency [14]: inactive
Potency [15]: inactive
activation [16]: 0.506% and -0.843%
outcome [17]: inactive

Cc1cc(N=Nc2ccccc2C)ccc1N
caspase-3 activation [2]: 2.76%
caspase-3 activation [3]: -5.62%
Potency [5]: inactive
Potency [6]: inactive
Potency [7]: inactive
Potency [8]: inactive
Potency [9]: inactive
Potency [20]: inactive
Potency [10]: inactive
Potency [11]: inactive
Potency [12]: inactive
Potency [19]: inactive
Potency [13]: inactive
Potency [14]: inactive
Potency [15]: inactive
activation [16]: -0.0756% and -0.721%

C=CC(=O)OCCN(C)C
Potency [18]: inactive
outcome [1]: inactive
caspase-3 activation [2]: 1.53%
caspase-3 activation [3]: -0.126%
Potency [4]: inactive
Potency [5]: inactive
Potency [6]: inactive
Potency [7]: inactive
Potency [8]: inactive
Potency [10]: inactive
Potency [11]: inactive
Potency [12]: inactive
Potency [19]: inactive
Potency [13]: inactive
Potency [14]: inactive
Potency [15]: inactive
activation [16]: -1.13%
outcome [17]: inactive
